Autofluor counter = compound fluorescence in toxin protease inhibitor counterscreen. 3.1% of 360,000 active. compound autofluorescence counterscreen, microsphere flow cytometry; stronger effect = higher value. fluorescence intensity (no concentration beside the values); in the data active means fluorescence intensity above about 16000; inconclusive means no clear call, values can overlap the other calls
BoNT-A LC inh2 = inhibitors of Botulinum neurotoxin A light chain protease. multiplex microsphere protease substrate cleavage, flow cytometry. AID 588499. inhibition, % at 10 µM. 0.17% of 360,000 active
BoNT-F LC inh = BoNT F light chain protease inhibition | Multiplex microsphere protease cleavage assay, flow cytometry | inhibition, % at 10 µM | 0.22% of 360,000 active | AID 588497; in the data active means inhibition above about 35%, passing the limit was not always enough; inconclusive means no clear call, values can overlap the other calls
Anthrax LF prot = anthrax lethal factor protease inhibition | P15917 | multiplex microsphere protease cleavage assay, LF | inhibition, % at 10 µM | 0.12% of 360,000 active
MazEF act = activators of E. coli MazEF toxin-antitoxin RNase. P0AE70. FAM/BHQ RNA-DNA oligo cleavage fluorescence, 5 h. activation, % at 20 µM. 0.32% of 350,000 active. AID 504720; in the data active means activation above about 50%
Target sequence (P0AE70 whole entry, looked up): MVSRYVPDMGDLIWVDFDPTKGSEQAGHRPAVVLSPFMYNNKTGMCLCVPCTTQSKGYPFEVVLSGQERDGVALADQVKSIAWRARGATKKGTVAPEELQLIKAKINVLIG
BoNTA LC inh 1 = BoNT/A light chain protease inhibition. 3% of 720 active. inhibition, % at 10 µM. multiplex microsphere protease assay, flow cytometry. shares compounds with BoNT-F LC inh. AID 602139; in the data active means inhibition above about 32%
BoNTF LC inh 1 = blocks botulinum neurotoxin F light chain protease; shares compounds with BoNT-F LC inh; multiplex microsphere protease cleavage assay, flow cytometry; inhibition, % at 10 µM; 720 tested, under 10 active; AID 602140; call rule not given here
Anthrax LF CP1 = inhibitors of Bacillus anthracis lethal factor protease | shares compounds with BoNT-F LC inh | multiplex microsphere protease cleavage assay, LF | 720 tested, under 10 active | inhibition, % at 10 µM; call rule not given here
Each line names hits and unclear results; the compound was inactive in the other large screens (follow-up assays come after a bar, where shown). Most compounds without a hit are left out; they make up all but 3.7% or so of the library. Unless noted, no stated cut-off is given here; in the data, active means inhibition above about 30%; inconclusive means no clear call, values can overlap the other calls; inactive means below that.

Nc1nc2c(ncn2[C@@H]2O[C@H](CNCc3cnc(N4CCOCC4)nc3)[C@@H](O)[C@H]2O)c(=O)[nH]1	none (no result: MazEF act)
CCc1cc(C(=O)c2ccc(Br)cc2)c(NC(=O)CN(CC)CC)s1	BoNT-F LC inh inconclusive, Anthrax LF prot 32 | BoNTA LC inh 1 inactive | BoNTF LC inh 1 inactive | Anthrax LF CP1 inactive
O=C(COc1ccccc1)N(Cc1nnc(-c2ccccc2Cl)o1)C1CC1	BoNT-F LC inh 37 | BoNTA LC inh 1 inactive | BoNTF LC inh 1 inactive | Anthrax LF CP1 inactive
CSc1cnc2c(N)nc(N(C)C)nc2n1	BoNT-F LC inh 49 | BoNTA LC inh 1 inactive | BoNTF LC inh 1 inactive | Anthrax LF CP1 inactive
C=CCc1cccc(CNn2cnnc2)c1O	BoNT-F LC inh 43 | BoNTA LC inh 1 inactive | BoNTF LC inh 1 inactive | Anthrax LF CP1 inactive
O=C(CSc1nc2ccccc2c(=O)[nH]1)Nc1ccc(C(=O)O)cc1	Autofluor counter inconclusive
CC1(C(=O)CSc2nc3ccccc3s2)CCC(=O)O1 (stereo not drawn)	none
O=C(Nc1ccc2nc(C(F)(F)F)[nH]c2c1)[C@@H]1O[C@H](CO)[C@@H](O)[C@H]1O	none (no result: MazEF act)
C[C@@H]1CCCCO[C@@H](CN(C)C(=O)CCC(F)(F)F)[C@@H](C)CN([C@H](C)CO)C(=O)c2cc(N(C)C)ccc2O1	none
CN(C(=O)CNC(=O)c1ccc(Br)o1)C1CCCCC1	none
O=C(NC1(C(F)(F)F)NC(=O)N(Cc2ccco2)C1=O)c1cccnc1 (stereo not drawn)	none
CC(=O)Nc1cccc(NC(=O)c2cccc(S(=O)(=O)N3CCN(Cc4ccccc4)CC3)c2)c1	none (no result: Autofluor counter, BoNT-A LC inh2, BoNT-F LC inh, Anthrax LF prot)
N=c1n(CCO)c2ccccc2n1Cc1ccccc1Cl	none | BoNTA LC inh 1 inactive | BoNTF LC inh 1 inactive | Anthrax LF CP1 inactive
COc1ccccc1CNC(=O)CCCN1C(=O)COc2ccc(C)cc21	none
CCOC(=O)C1(C)CCCN(C(=O)c2ccc3ccccc3c2)C1 (stereo not drawn)	none (no result: MazEF act)
O=C(CSc1nnc(-c2ccncc2)n1Cc1ccccc1)NCCc1ccccc1	none
CCOC(=O)N1CCN(CC(=O)Nc2c(C(=O)OC)[nH]c3ccc(Cl)cc23)CC1	none
CC(C)c1cc(Cn2c3ccccc3c(=O)n2C(C)CBr)on1 (stereo not drawn)	none (no result: MazEF act)
CC(C)C(=O)Nc1ccc(-c2nnc(-c3ccccc3)o2)cc1	none
O=S(=O)(N1CCOCC1)N1CCCN(S(=O)(=O)N2CCOCC2)CC1	none
COCCCNC(=O)c1ccc(N2CCOCC2)c(NS(=O)(=O)c2ccc(OC)cc2)c1	none
Cc1cccc2c1NC(C)CC2C (stereo not drawn)	BoNT-A LC inh2 34, Anthrax LF prot 40 | BoNTA LC inh 1 inactive | BoNTF LC inh 1 inactive | Anthrax LF CP1 inactive
CCN(CC)c1nc2cc(OC)ccc2cc1C#N	BoNT-A LC inh2 31 | BoNTA LC inh 1 inactive | BoNTF LC inh 1 inactive | Anthrax LF CP1 inactive
COc1ccc(C(c2nnnn2CS(=O)(=O)c2ccc(C)cc2)N2CCN(Cc3ccccc3)CC2)cc1 (stereo not drawn)	none | BoNTA LC inh 1 inactive | BoNTF LC inh 1 inactive | Anthrax LF CP1 inactive
COc1ccc2c(C)cc(N3CCCCCC3)nc2c1	none
COC(=O)c1ccc(CNC(=O)CCc2c[nH]c3ccccc23)cc1	BoNT-F LC inh 81 | BoNTA LC inh 1 inactive | BoNTF LC inh 1 inactive | Anthrax LF CP1 inactive
CCCC(=O)N1CCCC1(C)C(=O)NCCc1ccccn1 (stereo not drawn)	none (no result: MazEF act)
O=C(NCc1ccccc1)C(c1ccc(F)cc1)N(Cc1ccc2c(c1)OCO2)C(=O)Cn1nnc(-c2cccs2)n1 (stereo not drawn)	BoNT-F LC inh 51 | BoNTA LC inh 1 inactive | BoNTF LC inh 1 inactive | Anthrax LF CP1 inactive
Cc1ccc(C(=O)N(CCC2=CCCCC2)c2c(N)n(Cc3ccccc3)c(=O)[nH]c2=O)o1	BoNT-A LC inh2 31, Anthrax LF prot inconclusive | BoNTA LC inh 1 inactive | BoNTF LC inh 1 inactive | Anthrax LF CP1 inactive
CCn1c(SCCN2CCCCC2)nc2c1c(=O)n(C)c(=O)n2C	none
Clc1cccc(OCc2nc(-c3ccncc3)no2)c1	BoNT-F LC inh 44 | BoNTA LC inh 1 inactive | BoNTF LC inh 1 inactive | Anthrax LF CP1 inactive
CCCC(=O)NCc1ccc2c(c1)cc(C)n2C	none | BoNTA LC inh 1 inactive | BoNTF LC inh 1 inactive | Anthrax LF CP1 inactive
CCCC(=O)Nc1nnc(SCC(=O)NCc2ccc3c(c2)OCO3)s1	BoNT-F LC inh 40 | BoNTA LC inh 1 inactive | BoNTF LC inh 1 inactive | Anthrax LF CP1 inactive
C=CCn1c(C(CC)CC)nc2ccccc21	BoNT-F LC inh 36 | BoNTA LC inh 1 inactive | BoNTF LC inh 1 inactive | Anthrax LF CP1 inactive
CC(=O)OC[C@@H]1CN(Cc2ccccc2)C[C@H](n2cnc3c(N4CCOCC4)ncnc32)O1	none (no result: MazEF act)
COCCNC(=O)c1c(NC(=O)c2ccco2)n(Cc2ccccc2)c2nc3ccccc3nc12	none
CCSc1nc2sc3c(c2c(=O)n1C1CCCCC1)CCN(C)C3	BoNT-A LC inh2 45 | BoNTA LC inh 1 inactive | BoNTF LC inh 1 inactive | Anthrax LF CP1 inactive
CN1CCc2c(sc3nc(SCC(N)=O)n(-c4ccc(Cl)cc4)c(=O)c23)C1	BoNT-A LC inh2 66 | BoNTA LC inh 1 inactive | BoNTF LC inh 1 inactive | Anthrax LF CP1 inactive
CCC(c1nnnn1-c1ccc2c(c1)OCCO2)N1CCc2ccccc2C1 (stereo not drawn)	none (no result: MazEF act)
COc1ccccc1Cn1c(C)nc2ccccc21	BoNT-F LC inh 39 | BoNTA LC inh 1 inactive | BoNTF LC inh 1 inactive | Anthrax LF CP1 inactive
COc1ccc(-c2c(C#N)c(N)nc3sc(C(=O)c4ccccc4)c(N)c23)cc1	BoNT-A LC inh2 44.4 | BoNTA LC inh 1 inactive | BoNTF LC inh 1 inactive | Anthrax LF CP1 inactive
CCC(C)[C@H](NC(=O)N1CCCCC1)C(=O)OC (stereo partly drawn)	BoNT-F LC inh inconclusive, Anthrax LF prot 35 | BoNTA LC inh 1 inactive | BoNTF LC inh 1 inactive | Anthrax LF CP1 inactive
CCc1cccc(NC(=O)CCc2nc(-c3cccs3)no2)c1	none
Cc1cc(C)c2cc(C#N)c(NCCCN)nc2c1	none (no result: MazEF act)
COCc1cc(C)nc(Nc2ccccc2OC)c1C#N	Anthrax LF prot 31.6 | BoNTA LC inh 1 inactive | BoNTF LC inh 1 inactive | Anthrax LF CP1 inactive
COc1ccc(/C=C/c2cc(C(F)(F)F)on2)cc1	BoNT-F LC inh 40 | BoNTA LC inh 1 inactive | BoNTF LC inh 1 inactive | Anthrax LF CP1 inactive
COc1ccc(CCNC(=O)CCSCc2ccccc2F)cc1OC	BoNT-F LC inh 48 | BoNTA LC inh 1 inactive | BoNTF LC inh 1 inactive | Anthrax LF CP1 inactive
CCc1nnc(NC(=O)CN2CCN(Cc3ccccc3Cl)CC2)s1	BoNT-F LC inh inconclusive, Anthrax LF prot 42.3 | BoNTA LC inh 1 inactive | BoNTF LC inh 1 inactive | Anthrax LF CP1 inactive
COC(=O)C1(C)NC(c2ccccc2C)C2C(=O)N(c3ccccc3)C(=O)C21 (stereo not drawn)	none
CCCCC(=O)N(C)c1c(CC)nc2c(OCc3ccc(C(F)(F)F)cc3)cccn12	none (no result: MazEF act)
CCc1nc2c(OCc3c(C)noc3C)cccn2c1N(C=O)Cc1ccc(OC)cc1	none (no result: MazEF act)
Cc1cc(=O)oc2c(CN3CCCC3)c(O)c(Cl)cc12	Anthrax LF prot 30 | BoNTA LC inh 1 inactive | BoNTF LC inh 1 inactive | Anthrax LF CP1 inactive
CCOC(=O)CCCCCC(=O)Nc1ccc2c(c1)C(=O)N([C@@H](C)CO)C[C@@H](C)[C@H](CN(C)C(=O)Nc1ccccc1)OCCCC[C@H](C)O2	none
